This note sets out measurements from PubChem BioAssay AID1851 (National Center for Advancing Translational Sciences (NCATS), 2009).

The whole screen tested about 16,000 compounds, of which about 4,000 (25%) were called active. About 26% were inconclusive and are not listed. Calls follow the shape of the dose curve; as a rule, active = well fitted curve in the direction sought with a large enough effect; inconclusive = small, poorly fitted or top-dose-only effect, or effect the other way; inactive = no such curve, though single readings can be large or run the other way. A selection follows.

For orientation: AC50 means the concentration at which the activity in the assay is half-maximal.
% is scaled to controls: 0 for no effect and ±100 for the full control effect.

For this experiment, the target named is Cytochrome P450 2C9 (Homo sapiens) (UniProt P11712). The experiment can be described thus: Cytochrome panel assay with activity outcomes. The following applies: recombinant CYP, pro-luciferin dealkylation, luminescence, p450-cyp2c9; series mostly up to 57.1 µM; activity, negative = inhibition: at the top concentration.
Cytochrome P450 2C9 (Homo sapiens), sequence (P11712 whole entry, looked up): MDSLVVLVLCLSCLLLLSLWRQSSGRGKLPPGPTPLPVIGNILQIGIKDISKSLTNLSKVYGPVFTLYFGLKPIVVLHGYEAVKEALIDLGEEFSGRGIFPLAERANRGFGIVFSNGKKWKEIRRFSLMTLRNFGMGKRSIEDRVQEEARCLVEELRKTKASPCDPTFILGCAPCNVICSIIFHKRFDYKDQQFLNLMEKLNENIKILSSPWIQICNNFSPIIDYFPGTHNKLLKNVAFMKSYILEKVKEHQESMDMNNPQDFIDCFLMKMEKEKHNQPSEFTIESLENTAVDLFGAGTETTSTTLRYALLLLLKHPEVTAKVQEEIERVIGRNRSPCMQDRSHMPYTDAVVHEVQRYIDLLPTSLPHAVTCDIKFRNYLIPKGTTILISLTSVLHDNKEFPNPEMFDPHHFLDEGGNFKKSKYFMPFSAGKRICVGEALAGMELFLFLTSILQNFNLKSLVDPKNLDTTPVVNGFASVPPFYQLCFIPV
With `O=P(O)(O)O[C@@H]1O[C@H](CO)[C@@H](O)[C@H](O)[C@@H]1O`, the activity, negative = inhibition was 8.79% [at 11.4 µM] (inactive).

Regarding `OCCNc1nc(NCCC2=CCCCC2)nc(N2CCOCC2)n1`, the half-maximal activity concentration (AC50) was 14.1 µM (active).

With `Cc1ccccc1-c1cc(NCc2ccccc2)ncn1`, the activity, negative = inhibition was -15.2% [at 2.29 µM] (inactive).

`COC(=O)[C@@H]1C[C@H]1[C@@H](NC(=O)c1cccnc1)c1ccccc1`: the “activity, negative = inhibition” value is -17.5% (inactive).

Turning to `COC(=O)C1=C(C)OC(N)=C(C#N)C1C1CCCCC1` (stereo unspecified), the AC50 is 10 µM (active).

On to `COc1ccccc1CNc1ncncc1-c1cccnc1`, for which the “activity, negative = inhibition” value is -1.61% [at 2.29 µM] (inactive).

For the molecule `CCOC(=O)c1c(NC(=O)c2c(C)noc2C)sc2c1CCCCC2`, the “activity, negative = inhibition” value is -13.5% (inactive).

`COc1ccc(C(C)(C)C)cc1NC(=O)c1cncc(Br)c1`: the AC50 is 20 µM (active).

Turning to `CSc1nncn1/N=C/c1ccc2c(c1)OCO2`, the “activity, negative = inhibition” value was -11.2% (inactive).

Regarding `CC12CC(NC(=O)N1c1cccc(C(=O)NCc3ccccc3)c1)c1ccccc1O2` (stereo unspecified), the AC50 is 3.98 µM (active).

Consider `COc1nc(Oc2ccc(/C=N/O)cc2)nc(N(C)C)n1`, for which the “activity, negative = inhibition” value is 3.8% (inactive).

As to `O=S(=O)(/N=C(/Nc1ccccn1)c1ccccc1)c1ccccc1`, the “activity, negative = inhibition” value is -21.9% (inactive).

`CCOC(=O)C1C(=O)C=C(c2ccc(NS(C)(=O)=O)cc2)CC1c1ccco1` (stereo unspecified): the AC50 is 4.47 µM (active).

In the case of `Cc1cc(NC(=O)c2ccco2)ccc1-n1cnnn1`, the half-maximal activity concentration (AC50) is 10 µM (active).

For the molecule `CCCn1c(=O)c2[nH]c(C3CCCC3)nc2n(CCC)c1=O`, the “activity, negative = inhibition” value is -16.3% (inactive).

As for `Cc1ccc(SCCNC(=O)c2ccc(C)c(S(=O)(=O)Nc3ccccc3C)c2)cc1`, the AC50 is 4.47 µM (active).

Regarding `CC[C@H](C)C(=O)O[C@H]1CCC=C2C=C[C@H](C)[C@H](CC[C@@H]3C[C@H](O)CC(=O)O3)[C@H]21`, the “activity, negative = inhibition” value was -8.33% (inactive).

Regarding `COc1cccc(-c2ccc3ncnc(NCc4cnc(C)cn4)c3c2)c1`, the activity, negative = inhibition is -22.3% [at 2.29 µM] (inactive).

In the case of `Cn1cccc1C(=O)N1CCC2(CCCN(C(c3ccccc3)c3ccccc3)C2)CC1`, the AC50 is 12.6 µM (active).

Consider `CCN(CC)CC[n+]1ccc2c(C)c3[nH]c4ccccc4c3c(C)c2c1`, for which the activity, negative = inhibition is 3.85% [at 11.4 µM] (inactive).

Take `CC(=O)NCCc1c[nH]c2ccc(O)cc12`: the “activity, negative = inhibition” value is -8.66% (inactive).

As to `O=C(O)c1cc(=O)cc(C(=O)O)[nH]1`, the “activity, negative = inhibition” value is -3.86% (inactive).

Consider `Nc1nc(N)c(N=Nc2ccc(C(=O)O)c(O)c2)c(N)n1`, for which the “activity, negative = inhibition” value was -6.7% [at 11.4 µM] (inactive).

In the case of `CC(C)C(O)(C#CCN1CCCC1)c1ccccc1` (stereo unspecified), the “activity, negative = inhibition” value is -10.7% (inactive).

As for `Cc1ccc(S(=O)(=O)/C(C#N)=C/c2c(N3CC(C)OC(C)C3)nc3ccccn3c2=O)cc1` (stereo unspecified), the AC50 was 11.2 µM (active).

On to `CCNC(=O)C/C(C)=N/NC(=O)C12CC3CC(CC(C3)C1)C2`, for which the “activity, negative = inhibition” value was 0.134% (inactive).

In the case of `CCOC(=O)c1ccccc1NC(=O)CSc1cccc[n+]1[O-]`, the “activity, negative = inhibition” value is 2.23% (inactive).

Take `CN1CCN(CCc2ccc(Cl)c(Cl)c2)CC1`: the “activity, negative = inhibition” value is -18.2% (inactive).

Turning to `Cc1ccccc1NC(=O)/C(=C/c1ccccc1)c1ccccc1`, the AC50 is 7.94 µM (active).

For `O=C(NC1CCCCC1)C(c1cccs1)N(Cc1cccs1)C(=O)c1ccco1` (stereo unspecified), the AC50 was 8.91 µM (active).

Take `CN(C)CC[C@H](c1ccc(Cl)cc1)c1ccccn1`: the “activity, negative = inhibition” value is 17.3% (inactive).

Consider `COc1ccccc1-c1nc(NCc2cccs2)c2ccccc2n1`, for which the activity, negative = inhibition was 7.82% [at 2.29 µM] (inactive).

Regarding `CN1CCN(c2ccc([N+](=O)[O-])cc2C(=O)N2CCOCC2)CC1`, the “activity, negative = inhibition” value was 14.2% (inactive).

With `CC(C)NC(=O)N1CCCC2(CCN(C(=O)c3cc(C(F)(F)F)cc(C(F)(F)F)c3)CC2)C1`, the AC50 result was “inactive”.

On to `O=C(CCCCn1c(=S)[nH]c2ccsc2c1=O)NCc1ccco1`, for which the concentration at half-maximal activity (AC50) was 2.24 µM (active).

In the case of `Cc1ccc2c(c1)N[C@H](c1ccc(C(=O)O)cc1)c1cccn1-2`, the activity, negative = inhibition is -25.1% [at 11.4 µM] (inactive).

For `COc1ccccc1-c1nc(NC2CC2)c2ccccc2n1`, the “activity, negative = inhibition” value was 5.77% [at 2.29 µM] (inactive).

Take `O=C1c2ccccc2C(=O)N1CC1c2ccccc2CCN1S(=O)(=O)c1ccccc1` (stereo unspecified): the AC50 was 3.16 µM (active).

For `Cn1c[n+](C)cc1/C=N/O`, the AC50 entry is “inactive”.

Turning to `CN(C)c1ccc(-c2nccc(NCc3cccs3)n2)cc1`, the activity, negative = inhibition was -21.1% [at 2.29 µM] (inactive).

In the case of `O=C(N/N=C/c1cccnc1)c1ccc([N+](=O)[O-])cc1`, the “activity, negative = inhibition” value was 8.44% (inactive).

As for `C#C[C@H](N)CCC(=O)O`, the “activity, negative = inhibition” value is 13.6% (inactive).

With `c1nc(NC2CCNCC2)c2cc(-c3ccoc3)ccc2n1`, the activity, negative = inhibition is -8.97% [at 2.29 µM] (inactive).

As for `COCCn1c(=O)c(-c2ccc(OC)cc2)nc2cnc(N3CCOCC3)nc21`, the “activity, negative = inhibition” value is 17.6% (inactive).

Consider `NC(N)=NC(N)=Nc1ccccc1`, for which the “activity, negative = inhibition” value is -22.3% (inactive).

As for `CCC/C=C(\CCC)C(NS(=O)(=O)c1ccccc1)c1ccc(C(F)(F)F)cc1` (stereo unspecified), the AC50 was 10 µM (active).

For the molecule `Clc1ccccc1-c1cc(NCc2cccnc2)ncn1`, the activity, negative = inhibition is -1% [at 2.29 µM] (inactive).

Take `CC(C)=NOCc1ccc(-c2cc(-c3ccccc3)no2)cc1`: the activity, negative = inhibition is 12% [at 11.4 µM] (inactive).

Regarding `COc1ccccc1NC(=O)N1CCC(c2nnc(SCC(N)=O)n2C)CC1`, the “activity, negative = inhibition” value was 8.31% (inactive).

Take `COc1cccc(Sc2cc(N3CCOCC3)nc(-c3ccccc3)n2)c1`: the half-maximal activity concentration (AC50) was 10 µM (active).

`O=C(O)C/C(=C\c1ccco1)C(=O)O`: the activity, negative = inhibition is 4.79% [at 11.4 µM] (inactive).

As to `FC(F)(F)c1ccc(N2CCN(c3cc(-c4ccccc4)nc4ncnn34)CC2)nc1`, the concentration at half-maximal activity (AC50) is 2.24 µM (active).

Turning to `COc1ccccc1CNc1cc(-c2ccc(C(=O)N(C)C)cc2)ncn1`, the activity, negative = inhibition was 10% [at 2.29 µM] (inactive).

Turning to `O=C(NCc1ccccc1)C12CN(Cc3ccccc3)CC1C(c1cccc([N+](=O)[O-])c1)=NO2` (stereo unspecified), the AC50 is 7.94 µM (active).

Take `COc1cc(N=C(N)N=C(N)N)c2ncccc2c1`: the activity, negative = inhibition was 8.03% [at 11.4 µM] (inactive).

On to `CCc1ccc(NC(=O)C2CCN(S(=O)(=O)c3c(C)[nH]c(=O)[nH]c3=O)CC2)cc1`, for which the “activity, negative = inhibition” value was -27.8% (inactive).

On to `O=C(c1ccncc1)N1CCC2(CC1)CN(Cc1cc(C(F)(F)F)cc(C(F)(F)F)c1)C2`, for which the “activity, negative = inhibition” value was -8.19% (inactive).

`C[C@@]1(C(=O)O)CCC[C@@H]1C(=O)O`: the activity, negative = inhibition is 2.33% [at 11.4 µM] (inactive).

Turning to `O=C(c1cc(C(F)(F)F)cc(C(F)(F)F)c1)N1CCC2(CCN(Cc3nccs3)CC2)CC1`, the AC50 is 12.6 µM (active).

With `COc1cccc(-c2cc(NCc3cccnc3)ncn2)c1`, the activity, negative = inhibition was -28.7% [at 2.29 µM] (inactive).

For `S=C1NC2=C(C(c3ccc(Br)cc3)N1)N1CCC2CC1` (stereo unspecified), the AC50 is 22.4 µM (active).
